Shown is part of a subset that was picked to be rich in hits.
MITF inhib = inhibitors of MITF, primary screen, MITF inhibitor project, cell-based, luminescence. actives 0.28% (n = 37,000). TRPM1 promoter luciferase, 24 h. inhibition, % (test concentration not listed). AID 2240, 2010; in the data active = inhibition above about 85%;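 also: human melanocyte line stably carrying TRPM1 promoter luciferase reporter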
BJeLR viability = BJeLR cell viability loss, primary screen, luminescence, CellTiterGlo ATP | viability loss activity score, % (no concentration beside the values) | BJeLR fibroblasts viability, 48 h; HRASV12, hTERT and SV40 LT/ST transformed | AID 2275, 2010 | actives 0.64% (n = 30,000); in the data active = viability loss activity score above about 50%;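 also: higher score means fewer live cells and less ATP luminescence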
Shh pathway inh = Hedgehog pathway signaling inhibitors, primary screen, luminescence, Shh-LIGHT2 cells, Gli-luciferase. actives 2.1% (n = 22,000). inhibition, % (concentration not given with the values). Shh-LIGHT2 Gli-luciferase reporter, 30 h. AID 2313, 2010;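 active = mean inhibition across valid replicates above about 65%, limit read from the data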;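 also: pathway switched on by Shh-conditioned medium diluted 1 in 25 in low serum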
Numbers stand for hits; – = inactive; · = no result shown.

SMILES	MITF inhib	BJeLR viability	Shh pathway inh
COc1ccc(NC(=O)Nc2cccc3c2O[C@@H](CN(C)S(=O)(=O)c2ccc(Cl)cc2)[C@@H](C)CN([C@H](C)CO)C3=O)cc1	–	–	92
Cc1noc(C)c1S(=O)(=O)Nc1cccc2c1O[C@H](CN(C)S(=O)(=O)c1ccc(Cl)cc1)[C@H](C)CN([C@@H](C)CO)C2=O	–	–	–
C[C@H](CO)N1C[C@H](C)[C@H](CN(C)S(=O)(=O)c2ccc(Cl)cc2)Oc2c(NC(=O)C3CCCCC3)cccc2C1=O	–	–	103
O=C(CN1C(=O)C2C3C=CC(C3)C2C1=O)Nc1cccc(F)c1 (configuration not stated)	·	–	·
C[C@@H]1CN([C@H](C)CO)C(=O)Cc2cc(N(C)C)ccc2O[C@@H]1CN(C)S(=O)(=O)c1cccs1	–	·	69
CC1CCCCC1NC(=O)CCn1nc(-c2ccccc2)ccc1=O (configuration not stated)	·	–	·
CCc1ccc(NS(=O)(=O)c2ccc3[nH]cc(C(=O)N4CCCC4)c(=O)c3c2)cc1	·	–	·
Cc1ccc(S(=O)(=O)N(C)C[C@H]2Oc3c(NC(=O)NC4CCCCC4)cccc3C(=O)N([C@@H](C)CO)C[C@H]2C)cc1	–	–	–
C[C@@H]1CN([C@@H](C)CO)C(=O)c2cccc(NC(=O)C3CCCCC3)c2O[C@@H]1CN(C)S(=O)(=O)c1ccc(Cl)cc1	–	–	–
C[C@H]1CN([C@@H](C)CO)C(=O)Cc2cc(NC(=O)Nc3ccccc3)ccc2O[C@@H]1CN(C)Cc1ccc2c(c1)OCO2	–	·	70
Cc1ccc(S(=O)(=O)Nc2cccc3c2O[C@H](CN(C)Cc2ccc(Cl)c(Cl)c2)[C@H](C)CN([C@@H](C)CO)C3=O)cc1	–	–	–
C[C@H](CO)N1C[C@H](C)[C@H](CN(C)Cc2ccc(Cl)c(Cl)c2)Oc2c(NS(=O)(=O)c3ccc(Cl)cc3)cccc2C1=O	–	–	90
Cc1noc(C)c1S(=O)(=O)Nc1cccc2c1O[C@@H](CN(C)S(=O)(=O)c1ccc(Cl)cc1)[C@@H](C)CN([C@@H](C)CO)C2=O	–	–	106
Cc1noc(C)c1S(=O)(=O)Nc1cccc2c1O[C@@H](CN(C)S(=O)(=O)c1ccccc1)[C@@H](C)CN([C@@H](C)CO)C2=O	–	–	–
CC(C)NC(=O)c1cc(C(C)C)on1	·	–	·
CCN(C(=O)c1cc2c(-c3ccc(Cl)cc3)nn(C)c2s1)c1cccc(Cl)c1	·	–	·
CC(C)NC(=O)Nc1ccc2c(c1)CC(=O)N([C@@H](C)CO)C[C@H](C)[C@H](CN(C)C(=O)Nc1ccc3c(c1)OCO3)O2	–	·	65
C[C@H](CO)N1C[C@H](C)[C@H](CN(C)S(=O)(=O)c2ccc(F)cc2)Oc2c(NC(=O)NC3CCCCC3)cccc2C1=O	–	–	93
Cc1cccc(NC(=S)Nc2c(C(C)C)cccc2C(C)C)c1	·	–	·
COCCN1C(=O)c2ccccc2C(C(=O)NCCN2CCOCC2)C1c1cn(C)c2ccccc12 (configuration not stated)	·	–	·
Cc1cc(C)c2nc(-c3ccccn3)cc(C(=O)NCc3ccc(S(N)(=O)=O)cc3)c2c1	–	·	·
O=C(CSc1nc2ccsc2c(=O)n1Cc1ccccn1)c1ccccc1	·	–	·
CCOC(=O)c1cccc(NC(=O)c2ccc(-c3ccccc3)s2)c1	·	–	·
NC1=NC(=O)/C(=C/c2ccc(I)o2)S1	·	–	·
Cn1c(O)c(/C=N/N2CCOCC2)c2ccccc21	·	–	·
SMILES	MITF inhib	BJeLR viability	Shh pathway inh
COc1cccc(C(=O)NC(c2ccc(Cl)cc2)c2c(O)ccc3ccccc23)c1 (configuration not stated)	102	·	·
CCOC(=O)c1c(CN(CC)CC)oc2ccc(OC)cc12	–	–	–
COC(CNC(=O)Cn1nc(-c2ccccc2)c2cc(Cl)ccc21)OC	·	–	·
CCOC(=O)C1C(=O)C=C(c2cccc(OC)c2)CC1c1ccc(CC)cc1 (configuration not stated)	·	–	·
CN1C(=O)CC(c2ccccc2)S(=O)(=O)c2ccccc21 (configuration not stated)	·	–	·
CC(=O)O[C@H]1[C@H](Oc2ccccc2COC(=O)C2(O)C=CCCC2=O)O[C@H](CO)[C@@H](O)[C@@H]1O (some centres not stated)	–	–	–
COc1ccc(NC(=O)Nc2ccc3c(c2)CC(=O)N([C@@H](C)CO)C[C@@H](C)[C@@H](CN(C)S(=O)(=O)c2ccc(Cl)cc2)O3)cc1	–	·	–
CCOC(=O)c1c(CSc2nc(C)ccc2C#N)oc2ccc(OC(C)=O)cc12	–	–	100
C[C@H](CO)N1C[C@H](C)[C@H](CN(C)S(=O)(=O)c2ccc(Cl)cc2)Oc2c(NC(=O)c3ccc(-c4nccs4)cc3)cccc2C1=O	–	–	95
CC(C)NC(=O)Nc1ccc2c(c1)CC(=O)N([C@@H](C)CO)C[C@H](C)[C@@H](CN(C)C(=O)Nc1ccc3c(c1)OCO3)O2	–	·	–
C[C@H](CO)N1C[C@H](C)[C@@H](CN(C)S(=O)(=O)c2ccc(Cl)cc2)Oc2c(NC(=O)c3ccc(-c4nccs4)cc3)cccc2C1=O	–	–	–
C[C@@H]1CN([C@@H](C)CO)C(=O)c2cccc(NC(=O)NC3CCCCC3)c2O[C@@H]1CN(C)S(=O)(=O)c1ccc(Cl)cc1	–	–	–
COc1ccc(-c2coc3cc(O)ccc3c2=O)c(OC)c1	–	–	80
COc1cccc(C(=O)NC(c2ccc([N+](=O)[O-])cc2)c2c(O)ccc3ccccc23)c1 (configuration not stated)	–	·	·
Cc1ccc(S(=O)(=O)N(C)C[C@@H]2Oc3c(NS(=O)(=O)c4c(C)noc4C)cccc3C(=O)N([C@H](C)CO)C[C@@H]2C)cc1	–	–	–
CCc1ccc(NC(=S)NN)cc1	·	–	·
CCCc1c(C(=O)OCC)c(C(=O)OCC)c2c(-c3ccccc3)nc(N3CCOCC3)nn12	–	–	78
CCOC(=O)c1ccc(NC(=O)c2cccc3c2C(=O)N(Cc2cccnc2)C3)cc1	·	–	·
CC(C)NC(=O)N(C)C[C@@H]1Oc2c(NC(=O)NC3CCCCC3)cccc2C(=O)N([C@H](C)CO)C[C@H]1C	–	–	–
COc1ccc(NC(=O)Nc2ccc3c(c2)CC(=O)N([C@@H](C)CO)C[C@H](C)[C@@H](CN(C)S(=O)(=O)c2ccc(Cl)cc2)O3)cc1	–	·	74
COc1ccc(S(=O)(=O)N(C)C[C@@H]2Oc3c(NC(=O)Nc4ccc(F)cc4)cccc3C(=O)N([C@H](C)CO)C[C@@H]2C)cc1	–	–	68
C[C@H]1CN([C@@H](C)CO)C(=O)c2cccc(NC(=O)NC3CCCCC3)c2O[C@H]1CN(C)S(=O)(=O)c1ccc(Cl)cc1	–	–	112
O=C(CSC(=S)N1CCOCC1)Nc1nc(-c2c[nH]c3ccccc23)cs1	·	–	·
COc1ccc(-c2noc(=O)n2CC(=O)N2CCC(C)CC2)cc1	·	–	·
CC1(C)Cc2c(sc3nc(CCCc4ccccc4)n(N)c(=O)c23)CO1	·	–	·
CC(=O)OC[C@]12[C@H](OC(C)=O)[C@@H](OC(C)=O)[C@@H]3[C@@H](OC(C)=O)[C@@]14O[C@@]3(C)COC(=O)c1cccnc1[C@H](C)[C@@H](C)C(=O)O[C@@H]([C@H](O)[C@@H]2OC(=O)c1ccccc1)[C@]4(C)O	·	·	–
Cc1cccc(NC(=O)CSc2nsc(SCC(=O)Nc3cccc(C)c3)c2C#N)c1	–	–	–

Compound activity from PubChem.
